# Laboratory results taken from PMC11006913.
# Key:
# HOXA7 [1] = biological target: HOXA7 (Homo sapiens, UniProt P31268 116-202); test: PBM; 200 nM protein, PBS; conditions: dsDNA, one strand shown
# HOXA7 [2] = biological target: HOXA7 (Homo sapiens, UniProt P31268 116-202, W177C); test: PBM; 200 nM protein, PBS; conditions: dsDNA, one strand shown
# Chain of HOXA7 (Homo sapiens, UniProt P31268 116-202, W177C) (P31268 116-202 W177C): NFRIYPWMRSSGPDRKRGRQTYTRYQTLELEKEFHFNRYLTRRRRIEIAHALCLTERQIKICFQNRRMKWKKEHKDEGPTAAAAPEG
# Chain of HOXA7 (Homo sapiens, UniProt P31268 116-202) (P31268 116-202): as the sequence (P31268 116-202 W177C) above, with C62W counted along it
Sequence,binding signal (HOXA7 [1]),binding signal (HOXA7 [2])
ACCCCCCT,"8.3 upbm affinity estimate (log intensity, higher = more binding, comparable within an allelic series)","8.32 upbm affinity estimate (log intensity, higher = more binding, comparable within an allelic series)"
GAGCCAGC,"8.52 upbm affinity estimate (log intensity, higher = more binding, comparable within an allelic series)","8.41 upbm affinity estimate (log intensity, higher = more binding, comparable within an allelic series)"
CCATTTAA,"10.5 upbm affinity estimate (log intensity, higher = more binding, comparable within an allelic series)","8.76 upbm affinity estimate (log intensity, higher = more binding, comparable within an allelic series)"
AGCAGAAG,"8.46 upbm affinity estimate (log intensity, higher = more binding, comparable within an allelic series)","8.54 upbm affinity estimate (log intensity, higher = more binding, comparable within an allelic series)"
ATCATCTA,"9.36 upbm affinity estimate (log intensity, higher = more binding, comparable within an allelic series)","8.74 upbm affinity estimate (log intensity, higher = more binding, comparable within an allelic series)"
AAGGACTG,"8.44 upbm affinity estimate (log intensity, higher = more binding, comparable within an allelic series)","8.4 upbm affinity estimate (log intensity, higher = more binding, comparable within an allelic series)"
CGGTCCGC,"8.63 upbm affinity estimate (log intensity, higher = more binding, comparable within an allelic series)","8.41 upbm affinity estimate (log intensity, higher = more binding, comparable within an allelic series)"
CCTCGAGG,"8.59 upbm affinity estimate (log intensity, higher = more binding, comparable within an allelic series)","8.59 upbm affinity estimate (log intensity, higher = more binding, comparable within an allelic series)"
CTTCTAGA,"8.36 upbm affinity estimate (log intensity, higher = more binding, comparable within an allelic series)","8.5 upbm affinity estimate (log intensity, higher = more binding, comparable within an allelic series)"
CAATTGCG,"9.48 upbm affinity estimate (log intensity, higher = more binding, comparable within an allelic series)","8.54 upbm affinity estimate (log intensity, higher = more binding, comparable within an allelic series)"
AAGGCTAC,"8.53 upbm affinity estimate (log intensity, higher = more binding, comparable within an allelic series)","8.49 upbm affinity estimate (log intensity, higher = more binding, comparable within an allelic series)"
AAATTGCC,"10.3 upbm affinity estimate (log intensity, higher = more binding, comparable within an allelic series)","8.7 upbm affinity estimate (log intensity, higher = more binding, comparable within an allelic series)"
CCAGAGGA,"8.4 upbm affinity estimate (log intensity, higher = more binding, comparable within an allelic series)","8.47 upbm affinity estimate (log intensity, higher = more binding, comparable within an allelic series)"
GGCCTGAA,"8.61 upbm affinity estimate (log intensity, higher = more binding, comparable within an allelic series)","8.38 upbm affinity estimate (log intensity, higher = more binding, comparable within an allelic series)"
CATTTACA,"9.74 upbm affinity estimate (log intensity, higher = more binding, comparable within an allelic series)","8.8 upbm affinity estimate (log intensity, higher = more binding, comparable within an allelic series)"
AGACGGCG,"8.6 upbm affinity estimate (log intensity, higher = more binding, comparable within an allelic series)","8.4 upbm affinity estimate (log intensity, higher = more binding, comparable within an allelic series)"
ACAGCGAG,"8.39 upbm affinity estimate (log intensity, higher = more binding, comparable within an allelic series)","8.41 upbm affinity estimate (log intensity, higher = more binding, comparable within an allelic series)"
CCCCGTTA,"9.61 upbm affinity estimate (log intensity, higher = more binding, comparable within an allelic series)","8.75 upbm affinity estimate (log intensity, higher = more binding, comparable within an allelic series)"
CTATTATA,"10.7 upbm affinity estimate (log intensity, higher = more binding, comparable within an allelic series)","8.92 upbm affinity estimate (log intensity, higher = more binding, comparable within an allelic series)"
AGAATGAT,"9.52 upbm affinity estimate (log intensity, higher = more binding, comparable within an allelic series)","8.8 upbm affinity estimate (log intensity, higher = more binding, comparable within an allelic series)"
ACTGAAGG,"8.48 upbm affinity estimate (log intensity, higher = more binding, comparable within an allelic series)","8.52 upbm affinity estimate (log intensity, higher = more binding, comparable within an allelic series)"
CAGTAATC,"9.67 upbm affinity estimate (log intensity, higher = more binding, comparable within an allelic series)","8.66 upbm affinity estimate (log intensity, higher = more binding, comparable within an allelic series)"
CAAAGCGG,"8.47 upbm affinity estimate (log intensity, higher = more binding, comparable within an allelic series)","8.45 upbm affinity estimate (log intensity, higher = more binding, comparable within an allelic series)"
CGCGTTTC,"8.49 upbm affinity estimate (log intensity, higher = more binding, comparable within an allelic series)","8.39 upbm affinity estimate (log intensity, higher = more binding, comparable within an allelic series)"

Sequence,binding signal (HOXA7 [1]),binding signal (HOXA7 [2])
CACCGCTA,"8.52 upbm affinity estimate (log intensity, higher = more binding, comparable within an allelic series)","8.43 upbm affinity estimate (log intensity, higher = more binding, comparable within an allelic series)"
GTCAGGCA,"8.57 upbm affinity estimate (log intensity, higher = more binding, comparable within an allelic series)","8.43 upbm affinity estimate (log intensity, higher = more binding, comparable within an allelic series)"
AGCTCGGA,"8.37 upbm affinity estimate (log intensity, higher = more binding, comparable within an allelic series)","8.35 upbm affinity estimate (log intensity, higher = more binding, comparable within an allelic series)"
CATTTTAA,"9.97 upbm affinity estimate (log intensity, higher = more binding, comparable within an allelic series)","8.79 upbm affinity estimate (log intensity, higher = more binding, comparable within an allelic series)"
CCTTCCGC,"8.39 upbm affinity estimate (log intensity, higher = more binding, comparable within an allelic series)","8.37 upbm affinity estimate (log intensity, higher = more binding, comparable within an allelic series)"
ACCGCTCC,"8.61 upbm affinity estimate (log intensity, higher = more binding, comparable within an allelic series)","8.49 upbm affinity estimate (log intensity, higher = more binding, comparable within an allelic series)"
CTGAAGGC,"8.34 upbm affinity estimate (log intensity, higher = more binding, comparable within an allelic series)","8.31 upbm affinity estimate (log intensity, higher = more binding, comparable within an allelic series)"
GCTCGGTA,"8.46 upbm affinity estimate (log intensity, higher = more binding, comparable within an allelic series)","8.43 upbm affinity estimate (log intensity, higher = more binding, comparable within an allelic series)"
CAGAGGAG,"8.43 upbm affinity estimate (log intensity, higher = more binding, comparable within an allelic series)","8.46 upbm affinity estimate (log intensity, higher = more binding, comparable within an allelic series)"
CGCAGGTC,"8.46 upbm affinity estimate (log intensity, higher = more binding, comparable within an allelic series)","8.44 upbm affinity estimate (log intensity, higher = more binding, comparable within an allelic series)"
AAAATGAC,"10 upbm affinity estimate (log intensity, higher = more binding, comparable within an allelic series)","8.89 upbm affinity estimate (log intensity, higher = more binding, comparable within an allelic series)"
GATTAAAC,"9.54 upbm affinity estimate (log intensity, higher = more binding, comparable within an allelic series)","8.63 upbm affinity estimate (log intensity, higher = more binding, comparable within an allelic series)"
AGACGGGA,"8.62 upbm affinity estimate (log intensity, higher = more binding, comparable within an allelic series)","8.51 upbm affinity estimate (log intensity, higher = more binding, comparable within an allelic series)"
TGAGAGCA,"8.62 upbm affinity estimate (log intensity, higher = more binding, comparable within an allelic series)","8.54 upbm affinity estimate (log intensity, higher = more binding, comparable within an allelic series)"
ACCTAATC,"9.7 upbm affinity estimate (log intensity, higher = more binding, comparable within an allelic series)","8.88 upbm affinity estimate (log intensity, higher = more binding, comparable within an allelic series)"
TAGTTTAA,"9.76 upbm affinity estimate (log intensity, higher = more binding, comparable within an allelic series)","8.8 upbm affinity estimate (log intensity, higher = more binding, comparable within an allelic series)"
CGACTAGC,"8.47 upbm affinity estimate (log intensity, higher = more binding, comparable within an allelic series)","8.47 upbm affinity estimate (log intensity, higher = more binding, comparable within an allelic series)"
CCGTAATA,"10.2 upbm affinity estimate (log intensity, higher = more binding, comparable within an allelic series)","8.79 upbm affinity estimate (log intensity, higher = more binding, comparable within an allelic series)"
CCAGGTCG,"8.48 upbm affinity estimate (log intensity, higher = more binding, comparable within an allelic series)","8.45 upbm affinity estimate (log intensity, higher = more binding, comparable within an allelic series)"
CCCCCGAC,"8.66 upbm affinity estimate (log intensity, higher = more binding, comparable within an allelic series)","8.36 upbm affinity estimate (log intensity, higher = more binding, comparable within an allelic series)"
CACATAAC,"9.46 upbm affinity estimate (log intensity, higher = more binding, comparable within an allelic series)","8.81 upbm affinity estimate (log intensity, higher = more binding, comparable within an allelic series)"
CGTGCAAG,"8.47 upbm affinity estimate (log intensity, higher = more binding, comparable within an allelic series)","8.43 upbm affinity estimate (log intensity, higher = more binding, comparable within an allelic series)"
AGATAAAC,"9.31 upbm affinity estimate (log intensity, higher = more binding, comparable within an allelic series)","8.79 upbm affinity estimate (log intensity, higher = more binding, comparable within an allelic series)"
CACCTACG,"8.56 upbm affinity estimate (log intensity, higher = more binding, comparable within an allelic series)","8.57 upbm affinity estimate (log intensity, higher = more binding, comparable within an allelic series)"
